This is a sample that favours compounds with a hit; in the whole collection about 6.1% have one here.
RORgamma inh = inhibitors of mouse ROR gamma transcriptional activity | Drosophila S2 Gal4-RORgamma UAS-luciferase reporter, 20 h | Potency, µM (series often up to 53.6 µM), for the others: top-dose activity change, negative = inhibition, hits mostly inhibitors | hit rate 5.4% among 310,000 | AID 2551; also: % is scaled to controls: 0 for no effect and ±100 for the full control effect; nearly all actives have a fitted effect of over 60% in size
Target sequence (P51450 whole entry, looked up, the tested form may be a part): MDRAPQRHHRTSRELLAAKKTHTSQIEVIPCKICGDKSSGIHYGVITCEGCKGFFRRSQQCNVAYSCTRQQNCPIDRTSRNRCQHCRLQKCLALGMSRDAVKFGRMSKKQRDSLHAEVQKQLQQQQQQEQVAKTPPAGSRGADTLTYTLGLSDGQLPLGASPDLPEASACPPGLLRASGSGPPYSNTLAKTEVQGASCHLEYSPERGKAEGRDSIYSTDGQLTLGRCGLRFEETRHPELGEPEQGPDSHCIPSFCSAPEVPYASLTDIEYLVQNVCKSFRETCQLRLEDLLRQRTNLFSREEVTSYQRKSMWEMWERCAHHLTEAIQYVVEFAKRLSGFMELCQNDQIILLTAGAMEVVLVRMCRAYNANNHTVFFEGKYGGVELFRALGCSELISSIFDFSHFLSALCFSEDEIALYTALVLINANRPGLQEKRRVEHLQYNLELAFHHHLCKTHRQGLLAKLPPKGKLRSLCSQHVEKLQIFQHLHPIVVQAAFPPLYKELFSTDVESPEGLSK
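Schneider cells (Drosophila), stable Gal4 DBD–ROR gamma + UAS-luc; 1 hr cmpd preincubation; Cu2+ induction 700 uM final; 20 hr ambient; luminescence.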
ATXN2 expr inh = reduces ATXN2 reporter expression in HEK-293 cells; Potency, µM (doses to about 57 µM), inactives show top-dose activity change, negative = inhibition, actives largely listed as inhibitors; hit rate 0.72% among 360,000; AID 1745845; HEK-293 ATXN2-luciferase reporter, luminescence, 24 h; also: % is scaled to controls: 0 for no effect and ±100 for the full control effect; nearly all actives have a fitted effect of over 55% in size
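ATXN2-luciferase reporter cells (luciferase flanked by upstream and downstream ATXN2 gene portions) were treated 24 h at 37 °C with compounds at up to 57 uM. SteadyGlo luminescence gave expression; GF-AFC fluorescence gave viability.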
ATXN viability = viability counter-screen for ATXN expression inhibitors | S2 cells (HEK-293 line with an ATXN2-luciferase reporter) viability, CellTiter-Fluor protease fluorescence, 24 h | Potency, µM (highest dose often 56.7 µM), actives largely listed as cytotoxic | hit rate 0.49% among 400,000 | AID 651635; also: nearly all actives have a fitted effect of over 40% in size
TGFb SMAD3 inh = inhibitors of TGF-b signaling; HepG2 CAGA-GFP TGF-b/SMAD3 reporter, GFP fluorescence, 18 h; TGF-beta stimulated, 500 pg/mL final; Potency, µM (series often up to 46.1 µM), for the others: top-dose activity, negative = inhibition, hits mostly inhibitors; hit rate 1.2% among 410,000; AID 588855; also: % is scaled to controls: 0 for no effect and ±100 for the full control effect; nearly all actives have a fitted effect of over 65% in size
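TGF-beta reporter screen: HEPG2 CAGA-GFP, 1% FBS, 500 pg/mL TGF-beta final, 18 h; per-cell GFP summed per well; curves fitted and categorized by class.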
HepG2 tox = kills HepG2 cells in TGF-b inhibitor counter-screen; hit rate 0.76% among 410,000; AID 588856; Potency, µM (doses to about 46.1 µM), for the others: at the highest dose activity change, negative = cytotoxicity, hits mostly cytotoxic; HepG2 CAGA-GFP viability, ATP luminescence, 18 h
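HepG2 CAGA-GFP cells (1000/well, DMEM with 1% FBS) received compound, then TGF-beta at 500 pg/mL final, and were incubated 18 hours at 37 degrees C. Viability was read by CellTiter-Glo luminescence. Media-only wells were set as complete cell-killing and DMSO as no toxicity.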
VP16 counter = inhibits Gal4-VP16 luciferase reporter, ROR gamma counter-screen. Drosophila S2 Gal4-VP16 UAS-luciferase, luminescence, 20 h. Potency, µM (series often up to 53.6 µM), inactives show at the top dose activity, negative = inhibition, usual class: inhibitors. hit rate 3.5% among 310,000. AID 2546;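 also: Gal4-VP16 expression switched on by copper sulfate through the metallothionein promoter; % is scaled to controls: 0 for no effect and ±100 for the full control effect; nearly all actives have a fitted effect of over 50% in size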
An asterisk follows results filed as active; i = inactive; ? = inconclusive; . = no result shown. Calls follow the shape of the dose curve; as a rule, active = well fitted curve in the direction sought with a large enough effect; inconclusive = small, poorly fitted or top-dose-only effect, or another doubt; inactive = no such curve, though single readings can be large; an effect the other way counts as inactive or inconclusive. Potency is read from the fitted curve at half-maximal effect.

SMILES | RORgamma inh | ATXN2 expr inh | ATXN viability | TGFb SMAD3 inh | HepG2 tox | VP16 counter
COc1ccc(CC(=O)NNC(=O)c2ccco2)cc1 | -6% | -4% | i | 9% | 5% | -16%
CCCn1c(=O)c2sccc2n2c(CCCC(=O)NCCc3ccc(Cl)cc3)nnc12 | . | . | . | ? | -27% | .
COc1ccc(CNC(=O)Cc2nn(C)c(=O)c3ccccc23)cc1 | ? | -8% | i | 6% | -1% | 8.9µM*
COCCNC(=O)c1cnc2sc(N3CCCCC3)nn2c1=O | . | -1% | i | -26% | -4% | .
COc1ccc(CCNC(=O)c2ccc(Cn3c(=O)c4ccccc4n(Cc4cccc(Cl)c4)c3=O)cc2)cc1OC | . | -14% | ? | ? | -19% | .
O=C(Nc1nc(-c2ccccn2)cs1)c1ncc(Cl)c(Cl)c1Cl | 6.3µM* | -26% | i | ? | -21% | 10µM*
CN1CCN(c2ccc(Nc3ccnc4cc(Cl)ccc34)cc2)CC1 | . | 3.5µM* | ? | -33% | -31% | .
CCOc1ccc(N/C=C/C(=O)c2ccc3ccccc3c2)c([N+](=O)[O-])c1 | -4% | 21% | i | -16% | 1% | -10%
COc1ccc(Cn2c(O)c(/C=N/NC(=O)c3cccnc3)c3ccccc3c2=O)cc1 | 6.3µM* | ? | . | ? | 8% | 0%
Cc1nc(-c2ccc(C)c(S(=O)(=O)N3CCC(C(=O)NCc4ccc(Cl)cc4)CC3)c2)no1 | . | -3% | i | -23% | -32% | .
CCNC(=O)CC1C(=O)N(c2ccc(C)cc2)C(=O)N1Cc1ccc(C)cc1 (stereo not given) | . | -2% | i | -17% | -15% | .
COc1ccc(-c2nc(CSCC(=O)NCCCN3CCCC3=O)c(C)o2)cc1 | -24% | -13% | i | 0% | -2% | 11µM*
CCn1ncc(C2=NOC(C(=O)Nc3ccc4c(c3)OCO4)C2)c1C (stereo not given) | 14% | 18% | i | -4% | 0% | 16µM*
Cc1ccc(N(CC(O)Cn2c3ccccc3c3ccccc32)S(=O)(=O)c2ccc(F)cc2)cc1 (stereo not given) | . | . | . | 8.9µM* | 14µM* | .
Cc1nn(-c2ccccc2)c2sc(C(=O)NC3CCCCC3)cc12 | 18% | -5% | i | 3% | -4% | 0%
COc1ccc(C(=O)Nc2ccc(NC(=O)c3cccs3)cn2)cc1 | 0.22µM* | -34% | i | 0% | -3% | 9%
CNS(=O)(=O)c1cn(CC(=O)N2CCN(c3ccccc3F)CC2)cc1S(=O)(=O)NC | . | . | . | 0% | -15% | .
CC1=CC(=O)C=C(C)C1=NOS(=O)(=O)c1ccccc1 | 18µM* | ? | ? | ? | -112% | 18µM*
O=C(Nc1ccc(F)cc1F)N1CCc2c(sc3c2CCCC3)C1c1ccc(F)cc1 (stereo not given) | . | -4% | i | -4% | -27% | .
CCS(=O)(=O)c1ncc(Cl)c(C(=O)N(Cc2ccccc2)Cc2ccco2)n1 | . | . | . | ? | 5.6µM* | .
O=C(NC(=S)NCC1CCCO1)c1ccc(Cl)cc1Cl (stereo not given) | 11µM* | 50% | i | -6% | 7% | ?
Cc1ccc(C)n1-c1ccccc1N | 14µM* | . | . | . | . | 13µM*
CC(C)C(=O)NCC(c1ccc2c(c1)OCO2)N1CCN(c2ccccc2F)CC1 (stereo not given) | . | 4% | i | -1% | -25% | .
CN(C)c1ccc(/C=C/c2ccnc3ccccc23)c(N)c1 | . | . | . | ? | -36% | .
CCOC(=O)C1=C(N)Oc2ccc3ccccc3c2C1c1cccc(O)c1 (stereo not given) | -19% | ? | ? | 11µM* | -93% | ?
CCOc1ccccc1NC(=S)NC(=O)C1CC1 | ? | -16% | i | -18% | -12% | 0.71µM*
O=C(CC1SC(=O)N(c2ccccc2)C1=O)Nc1ccc(Cl)cc1 (stereo not given) | 16µM* | -31% | i | -4% | 4% | -6%
COc1ccc(CC(N)c2csc(Nc3cc(NCc4ccco4)ncn3)n2)cc1 (stereo not given) | . | ? | ? | ? | 11µM* | .
